In the supplement of paper PMC10849652:
About 8,800 targets were measured; listed, in parts, are those with a hit and a random draw of the rest. About 0.5% of all pairs of compound and target were hits. Values without a mark were called inactive.

What was measured:
Assay in all cases: log2 fold change, soluble protein after heating vs DMSO (PISA); higher = thermal stabilisation; K562 lysate, 10 uM; active = over 0.2 and 3.5 SD of the protein, either way, in both replicates (recomputed)
ibrutinib = compound: C=CC(=O)N1CCC[C@@H](n2nc(-c3ccc(Oc4ccccc4)cc3)c3c(N)ncnc32)C1 [ibrutinib]
Summary of the method: (§1)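 Log-two fold change in thermal stability relative to solvent controls is reported from duplicates. For each sample, crude K562 extract from dounce-homogenised pellets in PBS pH 7.4 with 1 mM MgCl2, at 1 mg/mL protein, was treated with 10 μM compound for 30 min. Aliquots heated for 3 min across 48°C-58°C were pooled, brought to 0.5% NP-40 at 4°C and cleared at 21,000xg for 90 min. The supernatant was quantified by TMTpro 16plex LC-MS/MS with channel sums equalised.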

[1] = compound: CC(=O)c1cnc2ccc(-c3cc(Cl)c(O)c(Cl)c3)nc2c1N[C@H]1CC[C@H](CN(C)C)CC1
Summary of the method: as §1

ralimetinib = compound: CC(C)(C)Cn1c(N)nc2ccc(-c3[nH]c(C(C)(C)C)nc3-c3ccc(F)cc3)nc21 [ralimetinib]
Summary of the method: as §1

[2] = compound: CC(C)(O)CC(=O)NCCn1ccc2ncnc(Nc3ccc(Oc4cccc(C(F)(F)F)c4)c(Cl)c3)c21
Summary of the method: as §1

[3] = compound: CC(C)C1=C2N=C(C=C(N2N=C1)NCC3=CC=CC=C3)NCCCCCCN
Summary of the method: as §1

[4] = compound: CC1=C(C(CC(=O)N1)C2=CC=C(C=C2)C(F)(F)F)C(=O)NC3=C(C=C4C(=C3)C=NN4)F
Summary of the method: as §1

[5] = compound: CC1=C(C2=C(C=C1)C(=O)C3=CC=CC=C3N2CCCN)C
Summary of the method: as §1

[6] = compound: CC1=C(C=C(C=C1)NC(=O)C2=CC(=CC=C2)C(C)(C)C#N)NC3=CC4=C(C=C3)N=CN(C4=O)C
Summary of the method: as §1

[7] = compound: CC1=C(C=C(C=C1)NC(=O)C2=CC(=CC=C2)N(C)C)NC(=O)C3=CC=C(C=C3)O
Summary of the method: as §1

[8] = compound: CC1=CC=C(C=C1)SC2=C3C=C(SC3=CN=C2)C(=O)N
Summary of the method: as §1

Chain of UniProt P49336 (P49336 whole entry, looked up): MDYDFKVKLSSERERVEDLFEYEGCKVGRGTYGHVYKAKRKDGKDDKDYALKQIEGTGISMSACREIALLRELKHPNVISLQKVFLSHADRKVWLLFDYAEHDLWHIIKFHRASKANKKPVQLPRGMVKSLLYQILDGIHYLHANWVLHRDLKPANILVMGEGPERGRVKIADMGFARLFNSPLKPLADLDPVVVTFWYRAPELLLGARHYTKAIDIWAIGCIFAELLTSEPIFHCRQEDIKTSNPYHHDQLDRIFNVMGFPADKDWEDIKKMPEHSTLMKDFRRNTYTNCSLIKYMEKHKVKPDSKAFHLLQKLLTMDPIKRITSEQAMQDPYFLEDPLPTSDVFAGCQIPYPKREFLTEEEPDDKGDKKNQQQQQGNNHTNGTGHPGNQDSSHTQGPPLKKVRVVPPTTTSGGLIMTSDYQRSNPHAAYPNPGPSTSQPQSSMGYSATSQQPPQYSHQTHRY
Chain of UniProt Q92879 (Q92879 whole entry, looked up): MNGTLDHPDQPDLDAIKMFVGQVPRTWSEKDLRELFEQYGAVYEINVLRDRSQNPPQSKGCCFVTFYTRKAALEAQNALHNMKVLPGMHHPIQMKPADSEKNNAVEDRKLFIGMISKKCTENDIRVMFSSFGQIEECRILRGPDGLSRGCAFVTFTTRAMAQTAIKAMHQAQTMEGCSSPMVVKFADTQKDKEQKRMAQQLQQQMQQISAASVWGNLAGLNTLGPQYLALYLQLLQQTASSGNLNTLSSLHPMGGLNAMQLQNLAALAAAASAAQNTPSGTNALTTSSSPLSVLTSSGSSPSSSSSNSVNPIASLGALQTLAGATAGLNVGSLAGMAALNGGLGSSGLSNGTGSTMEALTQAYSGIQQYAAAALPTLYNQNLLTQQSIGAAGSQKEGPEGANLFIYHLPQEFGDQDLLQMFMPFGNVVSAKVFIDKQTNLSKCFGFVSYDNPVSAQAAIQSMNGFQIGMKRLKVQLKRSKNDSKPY
Chain of UniProt O00311 (O00311 whole entry, looked up): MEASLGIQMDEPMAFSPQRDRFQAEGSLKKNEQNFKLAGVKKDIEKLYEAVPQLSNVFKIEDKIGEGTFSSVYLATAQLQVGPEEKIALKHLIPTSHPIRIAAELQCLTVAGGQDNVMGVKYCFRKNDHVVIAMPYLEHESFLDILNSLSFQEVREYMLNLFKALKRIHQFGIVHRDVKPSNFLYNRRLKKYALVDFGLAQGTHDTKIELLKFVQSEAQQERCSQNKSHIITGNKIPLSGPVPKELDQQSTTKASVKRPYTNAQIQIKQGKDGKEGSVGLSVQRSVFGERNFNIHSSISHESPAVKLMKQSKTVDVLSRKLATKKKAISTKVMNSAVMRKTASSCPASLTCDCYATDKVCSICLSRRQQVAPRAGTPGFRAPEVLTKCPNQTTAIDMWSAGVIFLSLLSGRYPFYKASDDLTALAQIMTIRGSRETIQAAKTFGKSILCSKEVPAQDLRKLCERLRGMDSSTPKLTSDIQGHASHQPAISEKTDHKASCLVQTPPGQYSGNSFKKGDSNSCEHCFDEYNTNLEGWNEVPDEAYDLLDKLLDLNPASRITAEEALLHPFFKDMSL
Chain of UniProt Q8NBU5 (Q8NBU5 whole entry, looked up): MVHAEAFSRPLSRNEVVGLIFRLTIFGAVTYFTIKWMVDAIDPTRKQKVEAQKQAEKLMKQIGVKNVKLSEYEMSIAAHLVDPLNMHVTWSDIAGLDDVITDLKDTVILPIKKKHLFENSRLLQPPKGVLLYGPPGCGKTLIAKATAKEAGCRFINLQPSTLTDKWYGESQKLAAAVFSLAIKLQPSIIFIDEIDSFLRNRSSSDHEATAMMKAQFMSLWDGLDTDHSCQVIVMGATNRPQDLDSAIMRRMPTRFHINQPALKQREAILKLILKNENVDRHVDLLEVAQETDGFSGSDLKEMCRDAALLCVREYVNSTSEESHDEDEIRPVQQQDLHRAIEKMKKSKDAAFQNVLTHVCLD
Chain of UniProt P27824 (P27824 whole entry, looked up): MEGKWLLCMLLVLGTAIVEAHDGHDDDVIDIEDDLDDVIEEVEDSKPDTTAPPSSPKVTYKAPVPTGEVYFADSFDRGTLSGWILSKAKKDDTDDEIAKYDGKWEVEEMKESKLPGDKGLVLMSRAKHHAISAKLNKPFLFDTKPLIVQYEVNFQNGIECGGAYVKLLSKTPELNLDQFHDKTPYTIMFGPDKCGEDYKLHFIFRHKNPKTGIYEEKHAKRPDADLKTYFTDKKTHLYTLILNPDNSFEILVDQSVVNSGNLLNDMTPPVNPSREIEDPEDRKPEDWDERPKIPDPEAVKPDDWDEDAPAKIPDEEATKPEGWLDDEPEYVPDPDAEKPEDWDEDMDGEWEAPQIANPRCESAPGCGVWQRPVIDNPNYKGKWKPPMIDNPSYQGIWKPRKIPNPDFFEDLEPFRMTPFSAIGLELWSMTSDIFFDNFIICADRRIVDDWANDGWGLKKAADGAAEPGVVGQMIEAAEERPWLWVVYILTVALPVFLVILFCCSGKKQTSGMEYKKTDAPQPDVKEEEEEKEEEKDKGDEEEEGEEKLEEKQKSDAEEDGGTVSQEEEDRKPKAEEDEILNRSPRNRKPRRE
Chain of UniProt Q8N4Q1 (Q8N4Q1 whole entry, looked up): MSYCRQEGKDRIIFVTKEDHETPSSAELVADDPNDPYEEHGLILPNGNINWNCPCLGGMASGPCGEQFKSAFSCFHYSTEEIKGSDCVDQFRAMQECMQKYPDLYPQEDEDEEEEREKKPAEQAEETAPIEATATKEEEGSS
Chain of UniProt P06493 (P06493 whole entry, looked up): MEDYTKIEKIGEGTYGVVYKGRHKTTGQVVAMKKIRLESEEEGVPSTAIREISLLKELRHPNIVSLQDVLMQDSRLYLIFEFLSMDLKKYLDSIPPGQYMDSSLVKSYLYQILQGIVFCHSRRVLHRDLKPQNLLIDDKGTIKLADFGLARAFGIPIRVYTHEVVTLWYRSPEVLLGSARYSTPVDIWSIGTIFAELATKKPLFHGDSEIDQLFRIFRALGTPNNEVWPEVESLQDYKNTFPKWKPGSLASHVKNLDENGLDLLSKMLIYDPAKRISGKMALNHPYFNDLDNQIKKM
Chain of UniProt Q5VT25 (Q5VT25 whole entry, looked up): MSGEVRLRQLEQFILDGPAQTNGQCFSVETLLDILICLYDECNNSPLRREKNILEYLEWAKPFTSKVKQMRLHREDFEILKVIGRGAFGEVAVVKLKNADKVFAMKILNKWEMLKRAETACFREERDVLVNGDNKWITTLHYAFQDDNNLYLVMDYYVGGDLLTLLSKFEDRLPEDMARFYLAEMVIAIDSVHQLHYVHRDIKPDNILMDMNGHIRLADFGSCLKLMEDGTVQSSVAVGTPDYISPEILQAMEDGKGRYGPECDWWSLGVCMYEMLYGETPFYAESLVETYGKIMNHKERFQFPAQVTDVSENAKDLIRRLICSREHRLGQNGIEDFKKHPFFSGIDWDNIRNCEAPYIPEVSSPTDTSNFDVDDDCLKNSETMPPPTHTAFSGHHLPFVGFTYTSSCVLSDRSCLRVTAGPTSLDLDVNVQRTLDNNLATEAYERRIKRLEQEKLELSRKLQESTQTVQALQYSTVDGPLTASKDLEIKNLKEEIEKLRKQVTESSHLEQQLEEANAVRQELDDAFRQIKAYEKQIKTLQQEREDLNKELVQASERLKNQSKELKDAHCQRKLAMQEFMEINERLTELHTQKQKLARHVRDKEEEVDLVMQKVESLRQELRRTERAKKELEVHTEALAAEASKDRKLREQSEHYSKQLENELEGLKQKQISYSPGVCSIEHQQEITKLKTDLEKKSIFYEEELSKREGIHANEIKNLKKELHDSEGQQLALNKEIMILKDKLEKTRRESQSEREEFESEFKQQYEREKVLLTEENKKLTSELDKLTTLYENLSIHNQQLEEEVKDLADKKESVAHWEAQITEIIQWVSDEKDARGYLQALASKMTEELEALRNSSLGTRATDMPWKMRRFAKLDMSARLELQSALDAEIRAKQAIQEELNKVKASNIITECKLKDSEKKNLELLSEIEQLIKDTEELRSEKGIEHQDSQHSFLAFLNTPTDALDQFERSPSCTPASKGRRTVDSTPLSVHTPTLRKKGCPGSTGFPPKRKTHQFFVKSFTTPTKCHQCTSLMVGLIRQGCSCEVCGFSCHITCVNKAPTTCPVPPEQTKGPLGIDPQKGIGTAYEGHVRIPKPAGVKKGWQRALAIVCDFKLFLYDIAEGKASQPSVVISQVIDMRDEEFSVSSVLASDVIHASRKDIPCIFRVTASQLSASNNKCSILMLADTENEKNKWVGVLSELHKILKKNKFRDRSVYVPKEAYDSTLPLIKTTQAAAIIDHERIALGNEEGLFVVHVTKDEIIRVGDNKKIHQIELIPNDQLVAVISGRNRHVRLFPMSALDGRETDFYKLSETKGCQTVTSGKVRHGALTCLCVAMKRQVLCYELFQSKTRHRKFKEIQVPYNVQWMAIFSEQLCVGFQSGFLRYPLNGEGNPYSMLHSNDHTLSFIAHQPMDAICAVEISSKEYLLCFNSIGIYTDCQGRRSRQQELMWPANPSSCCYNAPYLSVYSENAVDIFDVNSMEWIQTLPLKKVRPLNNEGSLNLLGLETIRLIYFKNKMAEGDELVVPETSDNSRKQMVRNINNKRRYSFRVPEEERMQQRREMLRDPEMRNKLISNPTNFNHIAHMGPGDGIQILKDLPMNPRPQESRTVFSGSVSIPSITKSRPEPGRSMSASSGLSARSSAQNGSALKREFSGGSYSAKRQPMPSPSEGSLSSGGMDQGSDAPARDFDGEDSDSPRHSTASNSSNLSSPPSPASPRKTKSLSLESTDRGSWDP
Chain of UniProt Q86WA6 (Q86WA6 whole entry, looked up): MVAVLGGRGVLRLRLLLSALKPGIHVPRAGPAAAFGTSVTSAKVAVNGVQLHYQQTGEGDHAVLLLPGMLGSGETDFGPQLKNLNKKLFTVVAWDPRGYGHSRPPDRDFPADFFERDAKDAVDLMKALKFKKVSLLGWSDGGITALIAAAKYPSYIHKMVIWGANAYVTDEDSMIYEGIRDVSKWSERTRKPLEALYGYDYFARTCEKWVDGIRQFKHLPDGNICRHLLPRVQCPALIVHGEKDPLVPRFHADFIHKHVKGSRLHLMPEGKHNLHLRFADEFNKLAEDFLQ

Target | log2 fold change (ibrutinib) | log2 fold change [1] | log2 fold change (ralimetinib) | log2 fold change [2] | log2 fold change [3] | log2 fold change [4] | log2 fold change [5] | log2 fold change [6] | log2 fold change [7] | log2 fold change [8]
CDC7 (UniProt O00311) | 0.04 | 0.09 | 0.014 | 0.028 | 0.047 | 0.066 | -0.011 | 0.05 | -0.002 | -0.07
CDK16 isoform 2 (UniProt Q00536) | 0.025 | 0.28 | 0.016 | 0.009 | -0.089 | -0.023 | -0.007 | -0.037 | -0.024 | -0.141
CDC42BPA isoform 6 (UniProt Q5VT25) | 0.016 | 0.039 | 0.012 | -0.013 | 0.03 | 0.005 | -0.004 | 0.018 | 0.034 | -0.003
CEPT1 (UniProt Q9Y6K0) | 0.011 | 0.061 | 0.009 | -0.003 | 0.032 | 0.004 | -0.008 | 0.026 | 0 | 0.024
ATRIP (UniProt Q8WXE1) | 0.019 | 0.129 | -0.007 | -0.014 | -0.048 | 0.063 | 0.005 | -0.008 | -0.008 | -0.019
BUB1B isoform 3 (UniProt O60566) | 0.035 | -0.007 | 0.001 | 0.021 | 0.003 | -0.001 | 0.004 | -0.028 | 0.003 | 0.001
CAMLG (UniProt P49069) | -0.019 | -0.003 | 0.084 | -0.023 | 0.009 | -0.068 | -0.024 | -0.028 | 0.004 | -0.012
CCDC22 (UniProt O60826) | 0.006 | 0.033 | -0.005 | -0.045 | -0.009 | 0.005 | 0.001 | -0.01 | 0.025 | -0.027
ATG7 (UniProt O95352) | 0.014 | -0.008 | 0.026 | -0.016 | -0.022 | 0.021 | 0.002 | -0.001 | 0.011 | 0.027
CELF1 isoform 4 (UniProt Q92879) | 0.027 | -0.027 | 0.034 | -0.004 | 0.033 | 0.072 | 0.016 | -0.331 (active) | 0 | 0.025
BPHL (UniProt Q86WA6) | -0.073 | -0.016 | 0.047 | 0.06 | -0.045 | 0 | -0.015 | 0.025 | -0.004 | -0.002
CANX isoform 2 (UniProt P27824) | -0.046 | -0.009 | -0.029 | 0.003 | 0.007 | 0.001 | -0.004 | 0.011 | 0.029 | -0.025
CARS isoform 3 (UniProt P49589) | -0.012 | 0.015 | -0.016 | 0.033 | -0.016 | -0.001 | 0.015 | -0.032 | 0.009 | 0.016
ATP6V0A2 (UniProt Q9Y487) | 0.016 | -0.017 | 0 | -0.073 | -0.077 | 0.007 | -0.014 | 0.041 | -0.032 | 0.012
CAMKK2 (UniProt Q96RR4) | 0.052 | 0.231 (active) | 0.035 | -0.005 | 0.019 | -0.011 | -0.005 | -0.031 | 0.005 | 0.014
BET1 (UniProt O15155) | -0.03 | 0.041 | -0.085 | 0.01 | 0.035 | 0.033 | -0.01 | -0.019 | 0.001 | -0.001
CHAF1A (UniProt Q13111) | 0.026 | -0.017 | 0.011 | 0.018 | 0.032 | 0.049 | -0.043 | 0.001 | 0.001 | 0.012
CAMKK1 isoform 2 (UniProt Q8N5S9) | 0.027 | 0.189 | 0.063 | -0.153 | -0.059 | -0.008 | -0.055 | 0.014 | 0.004 | 0.138
CDK8 (UniProt P49336) | 0.006 | 0.097 | -0.041 | -0.011 | -0.073 | -0.058 | 0.095 | 0.088 | 0.016 | 0.16
CDK2 (UniProt P24941) | -0.031 | 0.362 (active) | -0.038 | 0.006 | -0.036 | -0.026 | -0.016 | -0.017 | -0.003 | -0.015
CDK1 (UniProt P06493) | -0.071 | 0.433 (active) | 0.018 | -0.037 | -0.026 | -0.029 | 0.01 | 0.033 | 0.011 | 0
CEP76 (UniProt Q8TAP6) | -0.004 | 0.081 | 0.019 | 0.003 | -0.002 | -0.019 | -0.063 | 0.051 | 0 | -0.005
C2CD5 isoform 3 (UniProt Q86YS7) | -0.005 | -0.026 | 0.016 | -0.123 | 0.019 | -0.018 | 0.023 | 0.071 | -0.004 | -0.068
CCNK isoform 4 (UniProt O75909) | 0.09 | 0.007 | 0.042 | -0.01 | 0.012 | 0.015 | -0.017 | 0.024 | -0.037 | -0.007
C18orf25 (UniProt Q96B23) | 0.114 | 0.026 | 0 | -0.276 (active) | -0.038 | 0.073 | -0.008 | 0.04 | -0.091 | -0.065
CHCHD1 (UniProt Q96BP2) | -0.004 | 0.021 | 0.047 | -0.101 | -0.059 | 0 | -0.081 | -0.014 | -0.032 | -0.055
ATAD1 (UniProt Q8NBU5) | 0 | 0.008 | 0.245 | -0.059 | 0.016 | -0.165 | -0.059 | -0.003 | -0.01 | 0.03
CHCHD4 isoform 2 (UniProt Q8N4Q1) | 0.076 | -0.041 | 0.034 | -0.091 | -0.015 | 0.076 | 0.002 | 0.039 | 0 | 0.013
ATP13A1 (UniProt Q9HD20) | -0.021 | 0.048 | 0.029 | -0.104 | 0.036 | 0.005 | -0.089 | -0.108 | 0.062 | 0.007
